# RORg inh – inhibitors of mouse ROR gamma transcriptional activity | P51450 | Drosophila S2 Gal4-RORgamma UAS-luciferase reporter, 20 h | Potency, µM (top dose mostly 53.6 µM), for the others: at the top dose activity change, negative = inhibition, hits mostly inhibitors | actives 5.4% (n = 310,000); note: potency is the fitted concentration of half-maximal effect; nearly all actives have a fitted effect of over 60% in size
# Target sequence (P51450 whole entry, looked up, the tested form may be a part): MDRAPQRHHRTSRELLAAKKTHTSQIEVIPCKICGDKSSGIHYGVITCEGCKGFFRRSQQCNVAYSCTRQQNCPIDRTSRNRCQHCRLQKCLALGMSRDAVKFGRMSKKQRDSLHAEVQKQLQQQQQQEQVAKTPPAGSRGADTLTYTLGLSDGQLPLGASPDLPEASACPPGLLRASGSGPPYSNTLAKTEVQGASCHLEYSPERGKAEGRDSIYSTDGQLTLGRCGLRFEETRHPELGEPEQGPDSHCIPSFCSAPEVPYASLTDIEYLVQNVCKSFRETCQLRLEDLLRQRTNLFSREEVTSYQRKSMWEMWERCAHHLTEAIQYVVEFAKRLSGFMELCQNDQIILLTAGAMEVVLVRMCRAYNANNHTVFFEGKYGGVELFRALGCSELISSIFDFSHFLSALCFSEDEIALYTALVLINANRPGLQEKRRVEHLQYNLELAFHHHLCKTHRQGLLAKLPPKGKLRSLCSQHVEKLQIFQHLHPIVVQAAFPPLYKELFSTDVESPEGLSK
#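 In this cell-based reporter format, copper sulfate (700 uM final) drives Gal4–ROR gamma fusion expression from a metallothionein promoter in Drosophila Schneider cells; compounds preincubated 1 hr, reporter read after 20 hr at ambient temperature.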
# ELG1 repair inh – blocks ELG1-dependent DNA repair in HEK293T cells; HEK293T ELG1-luciferase reporter, luminescence, 16 h; DNA damage induced by 5-fluorouridine; Potency, µM (doses to about 46.1 µM), inactives show top-dose activity change, negative = inhibition, most hits filed as inhibitors; actives 2.3% (n = 330,000); AID 504467; note: potency is the fitted concentration of half-maximal effect; nearly all actives have a fitted effect of over 55% in size
#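 5-Fluorouridine DNA damage + compound/DMSO, 2,000 cells/well, 16 h, 37 °C/5% CO2. ONE-Glo, 30 min RT, luminescence. Readout = decrease in reporter signal.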
# TDP1 cell noCPT – qHTS for Inhibitors of human tyrosyl-DNA phosphodiesterase 1 (TDP1): qHTS in cells in absence of CPT. DT40 Tdp1-/- hTDP1 cells, no CPT, ATP luminescence, 48 h. Potency, µM (series often up to 46.2 µM), for inactives: at the top dose activity change, negative = growth inhibition, usual class: inhibitors. actives 15% (n = 420,000). AID 686978, 2013; note: potency is the fitted concentration of half-maximal effect; nearly all actives have a fitted effect of over 55% in size
#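 Growth kinetics read by CellTiter-Glo luminescence after ≥48 hr at 37 °C. Cells: DT40 Tdp1-/- stably carrying human TDP1, 400 per well, compound exposure in the absence of CPT (DMSO vehicle).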
# VP16 counter – counter-screen for ROR gamma inhibitors: Gal4-VP16 reporter | Drosophila S2 Gal4-VP16 UAS-luciferase, luminescence, 20 h | Potency, µM (top dose mostly 53.6 µM), for inactives: at the highest dose activity, negative = inhibition, actives largely listed as inhibitors | actives 3.5% (n = 310,000);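 note: Gal4-VP16 expression switched on by copper sulfate through the metallothionein promoter; potency is the fitted concentration of half-maximal effect; nearly all actives have a fitted effect of over 50% in size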
# TDP1 cell CPT – DT40-hTDP1 cell growth loss with CPT. actives 12% (n = 420,000). AID 686979. chicken DT40 Tdp1-/-;hTDP1 cells + 20 nM CPT, ATP luminescence, 48 h. Potency, µM (series often up to 46.2 µM), for inactives: at the highest dose activity change, negative = growth inhibition, hits mostly inhibitors; note: potency is the fitted concentration of half-maximal effect; nearly all actives have a fitted effect of over 55% in size
#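 Cell growth measured by CellTiter-Glo luminescence after a minimum 48 h, 37 C compound exposure with 20 nM CPT in Tdp1-knockout DT40 cells stably expressing hTDP1, seeded 400/well; qHTS titration format.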
# IL-1B inflam inh – inhibitors of inflammasome signaling (IL-1 beta secretion) | actives 4.7% (n = 360,000) | activity change, % at 57.5 µM | THP-1 LPS/ATP IL-1B secretion, AlphaLISA, 16 h; stronger effect = lower value; in the data active = activity change below about -50%; inconclusive = mostly about -30% to -49%
#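 Secreted IL-1B measured by AlphaLISA bead assay after 16 h compound exposure of THP-1 cells; compounds (final up to 57.5 uM) added 1 h before LPS (250 ng/mL) and ATP (1.25 mM) stimulation; lower signal means less secretion.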
# * = called active by the depositor; ? = inconclusive; . = not tested or not shown; [ ] = remark or other dose. Sampled rows, rich in hits. Any-hit rate of the full collection: about 21%. Unless noted, calls come from the whole dose curve; as a rule, active = well fitted curve in the direction sought with a large enough effect; inconclusive = small, poorly fitted or top-dose-only effect, or another doubt; inactive = no such curve, though single readings can be large; an effect the other way counts as inactive or inconclusive. % is set by controls: 0 for no effect and ±100 for the full control effect.
SMILES,RORg inh,ELG1 repair inh,TDP1 cell noCPT,VP16 counter,TDP1 cell CPT,IL-1B inflam inh
COc1ccc(CNC(C)C23CC4CC(CC(C4)C2)C3)c(OC)c1OC (configuration not stated),0%,?,15µM*,6%,?,?
CC(=O)c1ccc(NC(=O)Cn2c(=O)oc3cc(S(=O)(=O)N4CCCCC4)ccc32)cc1,.,.,-23%,.,-16%,.
Cc1c(Cl)cccc1NC(=O)c1ccc2nc(C(C)C)oc2c1,.,.,12µM*,.,?,.
CC(C)c1ccc(NC(=O)C(c2ccccc2)N2CCN(C(=O)c3ccco3)CC2)cc1 (configuration not stated),11%,22%,18µM*,-9%,?,?
Clc1ccc2oc(-c3ccccc3)cc(=NCCCN3CCOCC3)c2c1,-19%,?,?,-3%,?,-91*
O=C(NC(C(=O)c1ccccc1)N1CCCCCC1)c1ccco1 (configuration not stated),-11%,9%,21µM*,10%,23µM*,0
O=C(Cc1cccc2ccccc12)Nc1ccc2c(c1)C(=O)NC2=O,-1%,5%,-3%,-6%,11%,-4
O=C1N(Cc2ccccc2Cl)c2ccccc2C1(O)c1c[nH]c2ccccc12 (configuration not stated),.,.,?,.,16µM*,.
Oc1ccc(C2C[C@H]3CC[C@@H]2C3)cc1O (some centres not stated),?,3%,?,?,12µM*,-23
CCCOc1ccc(C(=O)NCC(c2cccs2)N(C)C)cc1 (configuration not stated),37%,18%,-27%,-1%,-2%,-4
Cc1oc2ccc(O)cc2c1C(=O)c1ccc([N+](=O)[O-])cc1,?,?,13µM*,12%,21µM*,?
CCCCc1nn2c(=O)cc(COC(=O)c3ccc(NC(=O)c4ccccc4Cl)cc3)nc2s1,.,.,-19%,.,-17%,.
COc1ccc(C2(CNC(=O)C(=O)Nc3ccc(F)cc3)CCCC2)cc1OC,.,.,18µM*,.,18µM*,.
COc1ccccc1NC(=O)N1CCN(c2cc(-c3ccccc3)nc3ncnn23)CC1,11%,13µM*,4.1µM*,-22%,4.6µM*,?
CCCC(=O)Nc1ccc(-c2cn3cccnc3n2)cc1,0%,?,?,16%,-4%,-9
Cc1cc(NC(=O)CCC(=O)N(c2ccccc2)C2(C(=O)NC3CCCCC3)CCCC2)no1,15%,16%,-29%,-5%,-22%,-61*
CCN(CC)c1ccc(/C=C2/SC(=O)N(C(C)C)C2=O)o1,5µM*,?,2.3µM*,2.8µM*,-91%,-94*
O=C(Nc1ccc(F)cc1)N1CCCCCC1,4%,?,3%,4%,?,3
COc1cccc(/C=N/NC(N)=S)c1OS(=O)(=O)c1ccccc1,?,-12%,-27%,?,?,18
CC1CCN(S(=O)(=O)c2ccc3[nH]cc(C(=O)NCc4ccc(F)cc4)c(=O)c3c2)CC1,.,.,-12%,.,-2%,.
Cc1ccc(NC(=S)N2CCN(CCN3C(=O)c4cccc5cccc(c45)C3=O)CC2)cc1,7.1µM*,?,?,?,?,22
CN(C)S(=O)(=O)c1ccc(C(=O)NCCc2ccco2)cc1,33%,?,23µM*,?,-8%,-4
COc1ccc(C(=O)c2cnc3cc4c(cc3c2C)OCO4)cc1,?,-17%,?,2%,?,-56*
O=C(Nc1cccc2c(=O)cc(-c3nn[nH]n3)oc12)c1ccc(OCCCCc2ccccc2)cc1,.,.,-14%,.,9%,.
N#Cc1cccc(S(=O)(=O)N2CCN(c3ccnc4cc(Cl)ccc34)CC2)c1,?,?,12µM*,?,12µM*,-16
SMILES,RORg inh,ELG1 repair inh,TDP1 cell noCPT,VP16 counter,TDP1 cell CPT,IL-1B inflam inh
CCCCCCN,-10%,.,.,-14%,.,.
COc1ccc(/C=C2\N=C(c3ccccc3Cl)NC2=O)cc1,8%,?,0.82µM*,2%,5.8µM*,?
CCOc1ccc(C(C(=O)NCC2CCCO2)N(C(=O)c2snc(C(N)=O)c2N)c2ccc(F)cc2)cc1 (configuration not stated),29%,?,?,0%,18µM*,?
COCCCNc1nc(N)c([N+](=O)[O-])c(N2CCCCCC2)n1,?,-8%,-6%,-8%,-30%,0
COc1ccc(-n2c(=O)/c(=C\c3cccs3)s/c2=C(/C#N)C(=O)NCCN2CCOCC2)cc1,2%,3%,?,-5%,13µM*,-12
O=C(Nc1ccccc1C(=O)NCCc1ccccc1)c1cnccn1,36%,?,-11%,10%,-2%,52
CCN(CC)C(=O)Oc1ccc(Cl)c2cccnc12,17%,2%,-11%,?,4%,-4
COCc1c(C(=O)N2CCN(c3ncccn3)CC2)oc2ccccc12,.,2%,?,.,15µM*,10
COc1ccccc1NC(=O)c1ccc(Cl)c(S(=O)(=O)NCc2ccco2)c1,.,-14%,-25%,.,?,-4
CCCn1ncc(CN2CCC(n3nccc3NC(=O)c3ccccc3Cl)CC2)c1C,0%,15%,2%,-2%,8%,-13
O=C(Nc1ccc(N2CCN(C(=O)c3ccco3)CC2)cc1)c1ccco1,26%,6%,5%,-1%,0%,-3
Oc1cccnc1Sc1cccc(C(F)(F)F)c1,.,.,?,.,-40%,12
Cc1ccnc(NC(=O)Cn2cc([N+](=O)[O-])cn2)c1,-20%,?,25%,7%,25%,34
Cc1cc2n(n1)C(c1sccc1C)Nc1c(C)cccc1-2 (configuration not stated),-39%,5%,?,-2%,?,-11
COc1ccccc1CNC(=O)COC(=O)/C=C/c1ccc2c(c1)OCO2,.,0%,-12%,.,-17%,-1
Cc1sc(-n2cccc2)c(C(C)NC(=O)Nc2cccc(C(F)(F)F)c2)c1C (configuration not stated),.,.,21µM*,.,?,.
COc1ccc(NC(=O)Nc2cccc3c2O[C@@H](CN(C)CC2CCCCC2)[C@@H](C)CN([C@H](C)CO)C3=O)cc1,.,0%,?,.,23µM*,-1
